From the supplement of paper PMC6555819

system: VDR:RXRa (NR concentration 270 nM, RXRa partner concentration 90 nM); assay: PBM binding z-score (relative to random genomic background probes); higher = stronger binding; sequences stand for … in GC…GCGATTGACAGCGTAGAATGAAGG
Method: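 Protein-binding microarray (Agilent 4x180K custom design, double-stranded 60-nt probes: 5' GC cap, 34-nt variable region, 24-nt constant primer region; full probe sequence given). Purified or IVT nuclear receptor:RXRα heterodimers (3:1 NR:RXRα, mostly 270:90 nM) or homodimers were incubated for 1 h in PBS with 2% milk and no ligand, then detected with Alexa488 antibodies. Fluorescence from o1-orientation probes (~5 replicates averaged) was converted to z-scores against 500 random hg19 background probes. Variable regions are seed direct-repeat (DR0–DR5) sites, all their single-nucleotide variants and half-site ablations.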

Sequence | PBM binding z-score
CCTAGTTGGTCAAAGTCACACACGCTATAGGTAC | 0.996
TTACCAAGGTGAGCTGAGGTTGTTGATCCAACTC | 0.678
TAGCCTAGGTCATGGGCCAGTATGCCACGCGAAC | 1.98
ATCGAAAGGTCGTGAGGTGAGTCTACAGAAAGGC | 3.66
TCTATTAGTTCATTAGGGCAACCGAAACAGCGGA | 2.2
GCTTGTAGATCAAGGTTAAGAAGGACTAAGCTAA | 0.438
TCTTGTAGAGCAACAGGAGGTTAAGAAAGATCGA | 0.0425
TGTAGCAGGCCAGAGGGTCACTCAAGAGGTACGG | 1.46
TCTTATAGGTAAAAGGTGAAAGTCGGTGTGGTAA | 1.66
CCTACTGCGCCACGAAAGGTCATTGATTCAGTGA | 4.08
CCTACTAGGCCACGAAAGGTCATTGATTCAGTGA | 4.42
ATATCAAGGTGATCGTGAGGTCGTTGATACTAAC | 3.33
GCTGCTAGGTCAACTGATGTTCAGCTAAAGCTCG | 1.61
GCTAGCCGGCCATTTGGGTCACTCAATGACGGGC | 0.203
CCTAGCAAGCCAATCTGGGTCACTCAAGGCTTGA | 0.396
TCTCGGAGGACACTAAGGTCAGAGCTTTCCAGAG | 3.31
CGTCCAAGGTCAGGGAGGTCAGTGAATGCCGAGT | 7.3
GCTCGGAGGACAATGTCAGAGCTTTGTCCGTAGA | -0.573
CAAACTAGGTCACCGGAAGGTCAAACTCCGCATG | 6.17
CAAACGAGGGCATGAGTTGATAGCAAATGCCGAT | 1.58

Sequence | PBM binding z-score
TAGCCTAGGTAATTCAGGGGCCAGTATAGAAAGC | -0.417
CCTACTGGGCCATCAGGTCATTGATATCAACGTT | 1.81
CAGCCCAGGTCAGGGCCAGTATAGGAGGAACGTT | 0.803
CCTAGTTGTTCAAGGTCACACACGCTATAGGTAC | 4.49
TGAATGAGGTTATAAGATGAGGGAACGTTGCAAA | 0.832
GCTGCTAGGTCAACTGATTGTCAGCTAAAGCTCG | 1.14
CCTAGTTGGTCGGGAGGTCACACACCGGATATGA | 3.78
CAGAGTAGGTTATGGGGCATTCAGGCAACGGTGA | 0.214
TCTAGTTAGTCAAAGGTCACACACTCGAAATGCG | 4.97
CCTAGCAGGCCAATCTGGGTCACTCAAGGCTTGA | 0.724
CCTGCTAGGTCATTGGTCAGCTAAAGCAGCTCGC | 2.1
GCTACTAGGTCAGGTTGGTCAGCTAACGGGTACG | 0.914
ATACCAAGGTGATCGTGAGGTCGTTCATACTAAC | 3.58
TAGCCTAGGTCATTGGGCCACTATAGTACGCATC | 2.23
GCTAGCAGGCCATTTGAGTCACTCAATGACGGGC | -0.568
CCTAACAGGCCAATCTGGGTCACTCAAGGCTTGA | 1.04
CGAACGGGGGCATGAGTTGATAGCAAATGCCGAT | 3.88
ACTAGCCGGCCAAGGGTCACTCAAGATTAGTCCG | 2.59
CCTATTAGTTGATCATAAGGGCAACCGAAGCTCG | 0.485
ATACCAAGGTGATCGAGAGGTCGTTGATACTAAC | 3.02
